# ± gives the standard deviation of the averaged measurements.
# Key:
# Test in all cases: promoter activity interaction Z-score (Lux/OD deviation from empty-vector control); higher = stronger promoter induction by the compound
# [1] = test system: E. coli BW25113 acrABp lux reporter
# How it was run: (§1)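 Wild-type E. coli BW25113 and three single-gene deletion strains, each carrying a low-copy luxCDABE promoter reporter, were grown at 37°C in 40 µl LB Lennox per well of a 384-well plate. Every compound was applied at four 1:2 dilutions in biological duplicates, and OD600 and luminescence were read every 30 min for 12 h. Integration covered 0–8 h for wild type and 1–9 h for deletion strains, and wells under 10% of the median growth value were removed. Scores are Z-transformed residuals of growth-normalised luminescence fitted against a control.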
# [2] = test system: E. coli BW25113 marRABp lux reporter
# How it was run: as §1
# [3] = test system: E. coli BW25113 micFp lux reporter
# How it was run: as §1
# [4] = test system: E. coli BW25113 ompFp lux reporter
# How it was run: as §1
# [5] = test system: E. coli BW25113 robp lux reporter
# How it was run: as §1
# [6] = test system: E. coli BW25113 soxSp lux reporter
# How it was run: as §1
# [7] = test system: E. coli BW25113 tolCp lux reporter
# How it was run: as §1
# [8] = 19.7 µg/ml, genetic background: wild type
# [9] = 19.7 µg/ml, genetic background: ΔmarA
# [10] = 19.7 µg/ml, genetic background: Δrob
# [11] = 19.7 µg/ml, genetic background: ΔsoxS
# [12] = 39.3 µg/ml, genetic background: wild type
# [13] = 39.3 µg/ml, genetic background: ΔmarA
# [14] = 39.3 µg/ml, genetic background: Δrob
# [15] = 39.3 µg/ml, genetic background: ΔsoxS
# [16] = 78.6 µg/ml, genetic background: wild type
# [17] = 78.6 µg/ml, genetic background: ΔmarA
# [18] = 78.6 µg/ml, genetic background: Δrob
# [19] = 78.6 µg/ml, genetic background: ΔsoxS
# [20] = 157.2 µg/ml, genetic background: wild type
# [21] = 157.2 µg/ml, genetic background: ΔmarA
# [22] = 157.2 µg/ml, genetic background: Δrob
# [23] = 157.2 µg/ml, genetic background: ΔsoxS
structure (smiles),measurement,setting,value
CC(=O)[C@H]1CC[C@H]2[C@@H]3CCC4=CC(=O)CC[C@]4(C)[C@H]3CC[C@]12C [Progesterone],promoter activity interaction Z-score,[1]; [8],-0.247 ± 0.13
same,promoter activity interaction Z-score,[1]; [9],-0.405 ± 0.19
same,promoter activity interaction Z-score,[1]; [10],-0.0328 ± 0.098
same,promoter activity interaction Z-score,[1]; [11],-0.282 ± 0.25
same,promoter activity interaction Z-score,[1]; [12],-0.262 ± 0.14
same,promoter activity interaction Z-score,[1]; [13],-0.838 ± 0.1
same,promoter activity interaction Z-score,[1]; [14],-0.217 ± 0.17
same,promoter activity interaction Z-score,[1]; [15],-0.38 ± 0.34
same,promoter activity interaction Z-score,[1]; [16],0.00448 ± 0.24
same,promoter activity interaction Z-score,[1]; [17],-0.886 ± 0.13
same,promoter activity interaction Z-score,[1]; [18],-0.151 ± 0.044
same,promoter activity interaction Z-score,[1]; [19],-0.0393 ± 0.056
same,promoter activity interaction Z-score,[1]; [20],-0.214 ± 0.34
same,promoter activity interaction Z-score,[1]; [21],0.269 ± 0.11
same,promoter activity interaction Z-score,[1]; [22],0.191 ± 0.14
same,promoter activity interaction Z-score,[1]; [23],-0.315 ± 1
same,promoter activity interaction Z-score,[2]; [8],-0.0683 ± 0.075
same,promoter activity interaction Z-score,[2]; [9],0.0187 ± 0.17
same,promoter activity interaction Z-score,[2]; [10],-0.191 ± 0.093
same,promoter activity interaction Z-score,[2]; [11],0.0521 ± 0.092
same,promoter activity interaction Z-score,[2]; [12],-0.275 ± 0.28
same,promoter activity interaction Z-score,[2]; [13],-0.0815 ± 0.0053
same,promoter activity interaction Z-score,[2]; [14],-0.249 ± 0.035
same,promoter activity interaction Z-score,[2]; [15],-0.155 ± 0.11
same,promoter activity interaction Z-score,[2]; [16],-0.102 ± 0.22
same,promoter activity interaction Z-score,[2]; [17],-0.0516 ± 0.038
same,promoter activity interaction Z-score,[2]; [18],-0.252 ± 0.24
same,promoter activity interaction Z-score,[2]; [19],-0.3 ± 0.093
same,promoter activity interaction Z-score,[2]; [20],-0.0485 ± 0.46
same,promoter activity interaction Z-score,[2]; [21],0.0739 ± 0.13
same,promoter activity interaction Z-score,[2]; [22],-0.505 ± 0.15
same,promoter activity interaction Z-score,[2]; [23],-0.178 ± 0.15
same,promoter activity interaction Z-score,[3]; [8],-0.103 ± 0.25
same,promoter activity interaction Z-score,[3]; [9],0.119 ± 0.028
same,promoter activity interaction Z-score,[3]; [10],0.0776 ± 0.12
same,promoter activity interaction Z-score,[3]; [11],0.434 ± 0.5
same,promoter activity interaction Z-score,[3]; [12],-0.0976 ± 0.35
same,promoter activity interaction Z-score,[3]; [13],0.123 ± 0.056
same,promoter activity interaction Z-score,[3]; [14],0.0868 ± 0.01
same,promoter activity interaction Z-score,[3]; [15],0.176 ± 0.29
same,promoter activity interaction Z-score,[3]; [16],-0.119 ± 0.33
same,promoter activity interaction Z-score,[3]; [17],0.21 ± 0.0092
same,promoter activity interaction Z-score,[3]; [18],-0.0152 ± 0.13
same,promoter activity interaction Z-score,[3]; [19],0.432 ± 0.42
same,promoter activity interaction Z-score,[3]; [20],-0.0937 ± 0.11
same,promoter activity interaction Z-score,[3]; [21],0.211 ± 0.14
same,promoter activity interaction Z-score,[3]; [22],-0.0152 ± 0.04
same,promoter activity interaction Z-score,[3]; [23],0.0431 ± 0.32
same,promoter activity interaction Z-score,[4]; [8],-0.534 ± 0.033
same,promoter activity interaction Z-score,[4]; [9],-0.169 ± 0.36
same,promoter activity interaction Z-score,[4]; [10],-0.0375 ± 0.16
same,promoter activity interaction Z-score,[4]; [11],-0.19 ± 0.42
same,promoter activity interaction Z-score,[4]; [12],-0.381 ± 0.1
same,promoter activity interaction Z-score,[4]; [13],-0.611 ± 0.036
same,promoter activity interaction Z-score,[4]; [14],0.0341 ± 0.39
same,promoter activity interaction Z-score,[4]; [15],-0.905 ± 0.22
same,promoter activity interaction Z-score,[4]; [16],-0.604 ± 0.2
same,promoter activity interaction Z-score,[4]; [17],-0.705 ± 0.19
same,promoter activity interaction Z-score,[4]; [18],-0.397 ± 0.063
same,promoter activity interaction Z-score,[4]; [19],-0.681 ± 0.46
same,promoter activity interaction Z-score,[4]; [20],-0.672 ± 0.32
same,promoter activity interaction Z-score,[4]; [21],-0.651 ± 0.19
same,promoter activity interaction Z-score,[4]; [22],-1.43 ± 0.17
same,promoter activity interaction Z-score,[4]; [23],-1.51 ± 0.4
same,promoter activity interaction Z-score,[5]; [8],0.215 ± 0.46
same,promoter activity interaction Z-score,[5]; [9],-0.134 ± 0.11
same,promoter activity interaction Z-score,[5]; [10],0.137 ± 0.78
same,promoter activity interaction Z-score,[5]; [11],0.0784 ± 0.35
same,promoter activity interaction Z-score,[5]; [12],-0.384 ± 0.091
same,promoter activity interaction Z-score,[5]; [13],-0.498 ± 0.18
same,promoter activity interaction Z-score,[5]; [14],-0.00268 ± 0.38
same,promoter activity interaction Z-score,[5]; [15],-0.408 ± 1.2
same,promoter activity interaction Z-score,[5]; [16],0.0849 ± 0.14
same,promoter activity interaction Z-score,[5]; [17],-0.366 ± 0.29
same,promoter activity interaction Z-score,[5]; [18],-0.234 ± 0.65
same,promoter activity interaction Z-score,[5]; [19],-0.171 ± 0.34
same,promoter activity interaction Z-score,[5]; [20],-0.26 ± 0.16
same,promoter activity interaction Z-score,[5]; [21],-0.185 ± 0.13
same,promoter activity interaction Z-score,[5]; [22],-0.798 ± 0.68
same,promoter activity interaction Z-score,[5]; [23],-1.05 ± 0.11
same,promoter activity interaction Z-score,[6]; [8],-0.199 ± 0.29
same,promoter activity interaction Z-score,[6]; [9],-0.22 ± 0.01
same,promoter activity interaction Z-score,[6]; [10],0.0249 ± 0.041
same,promoter activity interaction Z-score,[6]; [11],-0.00845 ± 0.063
same,promoter activity interaction Z-score,[6]; [12],-0.25 ± 0.099
same,promoter activity interaction Z-score,[6]; [13],-0.192 ± 0.018
same,promoter activity interaction Z-score,[6]; [14],-0.155 ± 0.04
same,promoter activity interaction Z-score,[6]; [15],-0.315 ± 0.23
same,promoter activity interaction Z-score,[6]; [16],-0.226 ± 0.1
same,promoter activity interaction Z-score,[6]; [17],-0.147 ± 0.072
same,promoter activity interaction Z-score,[6]; [18],-0.0586 ± 0.098
same,promoter activity interaction Z-score,[6]; [19],-0.236 ± 0.25
same,promoter activity interaction Z-score,[6]; [20],-0.226 ± 0.079
same,promoter activity interaction Z-score,[6]; [21],-0.186 ± 0.028
same,promoter activity interaction Z-score,[6]; [22],-0.48 ± 0.037
same,promoter activity interaction Z-score,[6]; [23],-0.776 ± 0.47
same,promoter activity interaction Z-score,[7]; [8],-0.462 ± 1.4
same,promoter activity interaction Z-score,[7]; [9],0.741 ± 0.62
same,promoter activity interaction Z-score,[7]; [10],-0.127 ± 0.85
same,promoter activity interaction Z-score,[7]; [11],-0.377 ± 0.42
same,promoter activity interaction Z-score,[7]; [12],0.606 ± 1
same,promoter activity interaction Z-score,[7]; [13],0.0914 ± 0.43
same,promoter activity interaction Z-score,[7]; [14],0.494 ± 1
same,promoter activity interaction Z-score,[7]; [15],-1.65 ± 1.1
same,promoter activity interaction Z-score,[7]; [16],-0.308 ± 0.37
same,promoter activity interaction Z-score,[7]; [17],0.451 ± 1.3
same,promoter activity interaction Z-score,[7]; [18],0.161 ± 0.71
same,promoter activity interaction Z-score,[7]; [19],0.0688 ± 1.3
same,promoter activity interaction Z-score,[7]; [20],-0.227 ± 0.23
same,promoter activity interaction Z-score,[7]; [21],0.167 ± 0.12
same,promoter activity interaction Z-score,[7]; [22],-0.116 ± 0.74
same,promoter activity interaction Z-score,[7]; [23],0.764 ± 1
